This assay concerns primary human hepatic stellate cells (donor 1). Briefly: scaled lipid accumulation score (0 = DMSO-like, 1 = nortriptyline-like); higher = stronger HSC inactivation (lipid re-accumulation), active = hit call of the paper. The conditions noted are these: 48 h.
Where [1] appears, read: library stock concentration: 1 mM.
Setting [2] is: library stock concentration: 10 mM.
Setting [3] is: library stock concentration: 80 uM.
[4] abbreviates: library stock concentration: 400 uM.
The mark [5] stands for this setting: library stock concentration: 2 mM.
Setting [6] is: library stock concentration: 3.33 mM.

Several values for one entry are separate records, joined by “and”; a condition that tells them apart may be missing. Identical values can stand only once. Counter-ions that a name gives are not always drawn. The whole screen tested about 5,800 compounds, of which about 620 (11%) showed activity. The full list was thinned out, with actives kept by preference. Unmarked numbers belong to inactive results.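 How the source made its calls: active = score above a cut-off or among the top three wells of a plate; in these data no inactive exceeds 0.85.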 Some results are limits rather than exact numbers.

For `CCCCC[C@H](O)/C=C/[C@H]1CC[C@H](O)[C@@H]1CCCCCCC(=O)O` [11-deoxy Prostaglandin F1.alpha.], under setting [1], the “scaled lipid accumulation score” value is no more than 0.
Same read-out and setting: to `CCCCC(C)(C)[C@H](O)/C=C/[C@H]1CCC(=O)[C@@H]1C/C=C\CCCC(=O)O` [11-deoxy-16,16-dimethyl Prostaglandin E2] belongs 0.098.
Take `CN1CCN(CC/C=C2\c3ccccc3Sc3ccc(S(=O)(=O)N(C)C)cc32)CC1` [Thiothixene]: the “scaled lipid accumulation score” value (library stock concentration: 4.5 mM) was 0.856 (active).
With `CN1CCN(CC/C=C2/c3ccccc3Sc3ccc(S(=O)(=O)N(C)C)cc32)CC1` [Thiothixene], under setting [2], the “scaled lipid accumulation score” value is 0.435.
The same measure, in the same setting: then `CN1CCN(CC/C=C2/c3ccccc3Sc3ccc(S(=O)(=O)N(C)C)cc32)CC1`, with 0.722.
Consider `Cl.OCCN1CCN(CC/C=C2/c3ccccc3Sc3ccc(Cl)cc32)CC1` [Zuclopenthixol hydrochloride], for which the “scaled lipid accumulation score” value is 0.995 (active).
On to `CN1CCN(CCCN2c3ccccc3Sc3ccc(S(=O)(=O)N(C)C)cc32)CC1` [Thioproperazine dimesylate], for which the “scaled lipid accumulation score” value was 0.733.
Regarding `Cl.Cl.OCCN1CCN(CC/C=C2/c3ccccc3Sc3ccc(C(F)(F)F)cc32)CC1` [cis-(Z)-Flupenthixol dihydrochloride], the “scaled lipid accumulation score” value under setting [2] is 1.01 (active).
As to `CCCCC[C@H](O)C/C=C1/C(=O)C=C[C@@H]1C/C=C\CCCC(=O)O` [D12-Prostaglandin J2], the “scaled lipid accumulation score” value under setting [1] was no more than -0.021.
In the case of `CC(=N)NCc1cccc(CN)c1` [1400W dihydrochloride], the “scaled lipid accumulation score” value under setting [2] is no more than -0.006.
Take `Cc1oc(S(=O)(=O)N2CCCCC2)cc1NC(=O)Nc1ccccc1`: the “scaled lipid accumulation score” value under setting [1] is no more than 0.
Regarding `Cc1cc(/N=N/c2cc(S(=O)(=O)O)c(C)cc2C)c(N)cc1O` [Ischemin], the “scaled lipid accumulation score” value reads like this: under setting [3], no more than 0; under setting [4], no more than 0; under setting [5], no more than 0; under setting [2], no more than 0.
`COC(=O)CC(NC(=O)C(C)NC(=O)C(NC(=O)OCc1ccccc1)C(C)C)C(=O)CF` (configuration not stated): the “scaled lipid accumulation score” value by setting is: under setting [6], no more than 0; under setting [2], 0.101.
For `Cc1cc(C)c(S(=O)(=O)Nc2ccccc2C(F)(F)F)c(C)c1`, the “scaled lipid accumulation score” value under setting [2] was 0.002.
Consider `CC/C=C\C/C=C\C/C=C\C/C=C\C/C=C\CCCC(=O)O` [Eicosapentaenoic Acid], for which the “scaled lipid accumulation score” value under setting [1] is 0.001.
Still for that read-out and setting: to `CC/C=C\C/C=C\C/C=C\C/C=C\C/C=C\CCCC(=O)O` [Eicosapentaenoic acid (20:5 n-3)] belongs 0.009; to `CCCC[C@H](CCC(=O)O)NC(=O)CCCCCCc1ccccc1`, no more than 0.
Same read-out and setting: to `CCCCCCCCCCCCCCCC(=O)OCC(COP(=O)(O)O)OC(=O)CCCCCCCCCCCCCCC` (configuration not stated) [Dipalmitoylphosphatidic acid] belongs no more than -0.021.
In the case of `CC1(C)CCC(c2ccc(Cl)cc2)=C(CN2CCN(c3ccc(C(=O)NS(=O)(=O)c4ccc(N[C@H](CCN5CCOCC5)CSc5ccccc5)c(S(=O)(=O)C(F)(F)F)c4)cc3)CC2)C1` [ABT-263 (Navitoclax)], the “scaled lipid accumulation score” value was 0.024 under setting [6] and 0.048 under setting [2].
In the case of `Cc1cnc(Nc2ccc(F)cc2Cl)nc1-c1c[nH]c(C(=O)N[C@H](CO)c2cccc(Cl)c2)c1`, the “scaled lipid accumulation score” value reads like this: under setting [3], no more than -0.001; under setting [4], no more than -0.001; under setting [5], no more than -0.001; under setting [2], no more than -0.001.
Regarding `CC(C)c1cc(-c2n[nH]c(=O)n2-c2ccc3c(ccn3C)c2)c(O)cc1O` [Ganetespib] [listing 1 of 2 here], the “scaled lipid accumulation score” value reads like this: under setting [3], 0.602; under setting [4], 0.802.
For `Cc1cc(NC(=O)Nc2ccc3c(ccn3C)c2)sn1`, the “scaled lipid accumulation score” value under setting [2] was 0.129.
Regarding `CC(C)c1cc(-c2n[nH]c(=O)n2-c2ccc3c(ccn3C)c2)c(O)cc1O` [Ganetespib] [listing 2 of 2 here], the “scaled lipid accumulation score” value reads like this: under setting [5], 0.915 (active); under setting [2], 0.885 (active).
Regarding `CC(C)c1cc(-c2n[nH]c(=O)n2-c2ccc3c(ccn3C)c2)c(O)cc1O` [Ganetespib (STA-9090)], the “scaled lipid accumulation score” value is, setting by setting: under setting [6], 0.691; under setting [2], 0.649.
As for `CCCCCCCCCCCCCCP(=O)(O)O` [Tetradecyl Phosphonate], the “scaled lipid accumulation score” value under setting [1] is no more than 0.
For the molecule `CN(C)C(=O)[C@H](O)[C@H](Cc1ccccc1)NC(=O)c1cc2cc(Cl)ccc2[nH]1`, the “scaled lipid accumulation score” value runs as follows: under setting [6], 0.007; under setting [2], ≤ 0 and 0.127.
As for `Cc1ccc2c(=O)c3ccccc3n(CCCN)c2c1C`, the “scaled lipid accumulation score” value under setting [2] was 0.501.
For `COc1ccccc1C1(O)CCN(CCCn2c3ccccc3c3ccccc32)CC1` [NNC 05-2090 hydrochloride], the “scaled lipid accumulation score” value under setting [2] is 0.491.
Still for that read-out and setting: then `C[C@@H]1CN(CCCn2c3ccccc3c3ccccc32)C[C@H](C)N1.Cl.Cl` [Rimcazole dihydrochloride], with 1.34 (active).
In the case of `O=c1[nH]c2ccccc2n1CCCN1CCN(C(c2ccccc2)c2ccccc2)CC1` [Oxatomide], the “scaled lipid accumulation score” value (library stock concentration: 4.7 mM) was 0.191.
For the molecule `CCCCCCCCNC(=O)Cc1c(C)n(C(=O)c2ccc(Cl)cc2)c2ccc(OC)cc12` [Indomethacin N-octyl amide], the “scaled lipid accumulation score” value under setting [1] was no more than 0.
The same measure, in the same setting: to `O=C(O)/C=C/CCCCCCCCC(=O)O` [Traumatic Acid] belongs no more than 0.
For `O=C1Nc2ccc(I)cc2C1=Cc1cc(Br)c(O)c(Br)c1`, the “scaled lipid accumulation score” value under setting [6] was no more than 0 and the “scaled lipid accumulation score” value under setting [2] is 0.083.
Regarding `CCCCCCCC(=O)CC[C@@H]1[C@@H](C/C=C\CCCC(=O)O)[C@@H](O)C[C@H]1O` [Unoprostone], the “scaled lipid accumulation score” value under setting [1] was no more than 0.

Values taken from the supplement of paper PMC9135407.
